PubChem BioAssay (EPA / NIEHS)
Values joined by “and” are separate entries in the source; they are usually repeats but may differ in a detail not shown here. Identical values can stand only once. Where a structure was tested more than once in an assay, its records may differ in their call. Active and inactive are the calls of the source. Rule for the calls: active = hit-call score of the fitted dose curve at least 0.9, where 1 is the maximum; inactive = score below 0.9.

Columns and labels:
[1] = read-out: Human Leukocyte Antigen - DR isotype (HLADR), HLA-DRA (gene 3122); assay: BSK_3C_HLADR: BioMAP Diversity Plus: 3C Assay for Human Leukocyte Antigen - DR isotype (HLADR) Biomarker Activity (AID 2283019); details: primary human endothelial cells (HUVEC); actives raise or lower the signal
Method in brief: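 Compound added to primary HUVEC cultures, 24 h incubation, then HLA-DR determined by ELISA; endpoint derived by bidirectional fitting relative to DMSO negative control.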

[2] = read-out: Interleukin-8 (IL8), CXCL8 (gene 3576); assay: BSK_3C_IL8: BioMAP Diversity Plus: 3C Assay for Interleukin-8 (IL8) Biomarker Activity (AID 2283020); details: primary human endothelial cells (HUVEC); actives raise or lower the signal
Method in brief: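 HUVEC, 3C stimulation; 24 h compound exposure; IL-8 read by ELISA; gain or loss of signal fitted relative to DMSO control.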

[3] = read-out: Monokine induced gamma interferon (MIG), CXCL9 (gene 4283); assay: BSK_3C_MIG: BioMAP Diversity Plus: 3C Assay for Monokine induced gamma interferon (MIG) Biomarker Activity (AID 2283021); details: primary human endothelial cells (HUVEC); actives raise or lower the signal;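 for AC50: MIG protein level measured by immunoassay in the treated endothelial cultures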
Method in brief: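 HUVEC, 3C system; 24 h chemical exposure; MIG by ELISA; bidirectional fit vs DMSO baseline.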

[4] = BSK_3C_SRB: Viability Assessment in the BioMAP Diversity Plus: 3C Assay (AID 2283023); details: primary human endothelial cells (HUVEC);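 note: fitted both ways against DMSO so a hit may be signal rise or drop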
Method in brief: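 Overt cytotoxicity is gauged in parallel confluent HUVEC cultures by SRB total-protein staining at the time of biomarker measurement, 24 h after dosing. Gain or loss of signal is fitted versus DMSO.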

[5] = read-out: Matrix Metallopeptidase 1 (MMP1), MMP1 (gene 4312); assay: BSK_BE3C_MMP1: BioMAP Diversity Plus: BE3C Assay for Matrix Metallopeptidase 1 (MMP1) Biomarker Activity (AID 2283024); details: primary human bronchial epithelial cells; actives raise or lower the signal
Method in brief: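 ELISA read-out of MMP1 in human lung bronchial epithelial primary cultures, 24 h post-dose; bidirectional curve fit vs DMSO baseline, gain or loss of signal scored.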

[6] = BSK_3C_Vis: BioMAP Diversity Plus: 3C Assay for Morphology Visualization (AID 2283025); details: primary human endothelial cells (HUVEC);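 note: fitted both ways so gain or loss versus DMSO counts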;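 for AC50: light microscopy image of cell morphology used as background control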
Method in brief: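 HUVEC, 3C system; light microscopy of morphology at 24 h post-dose. Bidirectional fit vs DMSO baseline. Secondary readout, background-control function.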

[7] = read-out: Pselectin, SELP (gene 6403); assay: BSK_4H_Pselectin: BioMAP Diversity Plus: 4H Assay for Pselectin Biomarker Activity (AID 2283026); details: primary human endothelial cells (HUVEC); actives raise or lower the signal
Method in brief: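 HUVEC, 24 h chemical exposure; P-selectin read by ELISA. Bidirectional curve fit vs DMSO baseline; gain or loss of signal scored.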

[8] = BSK_4H_SRB: Viability Assessment in the BioMAP Diversity Plus: 4H Assay (AID 2283027); details: primary human endothelial cells (HUVEC);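 note: cells exposed to compound for 24 h before staining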;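 for AC50: curves fitted both ways versus DMSO so AC50 may be loss or gain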
Method in brief: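 Cytotoxicity readout: sulforhodamine B (0.1%) staining of total protein after 10% TCA fixation, measured at 560 nm in human umbilical vein endothelium at 24 h. DMSO set the baseline; fitting was bidirectional.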

[9] = BSK_BE3C_SRB: Viability Assessment in the BioMAP Diversity Plus: BE3C Assay (AID 2283028); details: primary human bronchial epithelial cells;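 note: measured 24 h after chemical dosing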;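 for AC50: fitted both ways so AC50 may mark signal gain or loss versus DMSO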
Method in brief: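 SRB total-protein staining (0.1%, after TCA fixation) of chemically dosed human bronchial epithelial primary cells at 24 h; DMSO serves as the negative control for bidirectional curve fitting.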

[10] = read-out: Thrombomodulin, THBD (gene 7056); assay: BSK_3C_Thrombomodulin: BioMAP Diversity Plus: 3C Assay for Thrombomodulin Biomarker Activity (AID 2283029); details: primary human endothelial cells (HUVEC); actives raise or lower the signal
Method in brief: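 HUVEC, 3C conditions; compound 24 h; thrombomodulin by ELISA; bidirectional curve fit vs DMSO baseline; parallel SRB total-protein staining for cytotoxicity.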

[11] = read-out: Urokinase-type plasminogen activator receptor (uPAR), PLAUR (gene 5329); assay: BSK_4H_uPAR: BioMAP Diversity Plus: 4H Assay for Urokinase-type plasminogen activator receptor (uPAR) Biomarker Activity (AID 2283030); details: primary human endothelial cells (HUVEC); actives raise or lower the signal
Method in brief: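 Endpoint derived via bidirectional curve fitting against DMSO baseline; readout was ELISA detection of uPAR on umbilical vein endothelial cells at 24 h post-treatment, with SRB-stained parallel cultures assessing cytotoxicity.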

[12] = read-out: Human Leukocyte Antigen - DR isotype (HLADR), HLA-DRA (gene 3122); assay: BSK_BE3C_HLADR: BioMAP Diversity Plus: BE3C Assay for Human Leukocyte Antigen - DR isotype (HLADR) Biomarker Activity (AID 2283032); details: primary human bronchial epithelial cells; actives raise or lower the signal
Method in brief: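 Primary human bronchial epithelial cells (BE3C); 24 h chemical exposure; HLA-DR by ELISA; bidirectional curve fit vs DMSO baseline.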

[13] = read-out: Interferon-gamma inducible Protein 10 (IP10), CXCL10 (gene 3627); assay: BSK_BE3C_IP10: BioMAP Diversity Plus: BE3C Assay for Interferon-gamma inducible Protein 10 (IP10) Biomarker Activity (AID 2283034); details: primary human bronchial epithelial cells; actives raise or lower the signal
Method in brief: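 ELISA readout of IP-10 in BE3C system: primary human bronchial epithelial cells, 24 h post-dosing; bidirectional curve fit vs DMSO baseline.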

[14] = read-out: Monokine induced gamma interferon (MIG), CXCL9 (gene 4283); assay: BSK_BE3C_MIG: BioMAP Diversity Plus: BE3C Assay for Monokine induced gamma interferon (MIG) Biomarker Activity (AID 2283035); details: primary human bronchial epithelial cells; actives raise or lower the signal
Method in brief: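 hu bronchial epithelial 1° cells, 24 h cpd; MIG by ELISA; bidirectional fit, DMSO = baseline.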

[15] = read-out: Transforming growth factor beta 1 (TGFb1), TGFB1 (gene 7040); assay: BSK_BE3C_TGFb1: BioMAP Diversity Plus: BE3C Assay for Transforming growth factor beta 1 (TGFb1) Biomarker Activity (AID 2283036); details: primary human bronchial epithelial cells; actives raise or lower the signal
Method in brief: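 Read-out: ELISA for TGF-b1 in primary human bronchial epithelial cultures, 24 h post-dose. Bidirectional curve fitting vs DMSO control; gain or loss of signal both scored.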

[16] = read-out: Plasminogen activator inhibitor-1 (PAI1), SERPINE1 (gene 5054); assay: BSK_BE3C_PAI1: BioMAP Diversity Plus: BE3C Assay for Plasminogen activator inhibitor-1 (PAI1) Biomarker Activity (AID 2283037); details: primary human bronchial epithelial cells; actives raise or lower the signal
Method in brief: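 ELISA read-out of PAI-1 from human bronchial epithelial primary cells, 24 h post-dosing; bidirectional curve fit vs DMSO baseline, gain or loss of signal scored.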

[17] = read-out: urokinase plasminogen activator (uPA), PLAU (gene 5328); assay: BSK_BE3C_uPA: BioMAP Diversity Plus: BE3C Assay for urokinase plasminogen activator (uPA) Biomarker Activity (AID 2283038); details: primary human bronchial epithelial cells; actives raise or lower the signal
Method in brief: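 Using confluent primary human lung bronchial epithelial cultures, we dosed chemicals, waited 24 h, then ran a uPA ELISA, fitting bidirectionally against DMSO.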

[18] = read-out: Urokinase-type plasminogen activator receptor (uPAR), PLAUR (gene 5329); assay: BSK_BE3C_uPAR: BioMAP Diversity Plus: BE3C Assay for Urokinase-type plasminogen activator receptor (uPAR) Biomarker Activity (AID 2283039); details: primary human bronchial epithelial cells; actives raise or lower the signal
Method in brief: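 ELISA readout of uPAR on human lung primary bronchial epithelial cells, 24 h post-dosing. Bidirectional curve fit relative to DMSO vehicle baseline; gain or loss of signal both scored.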

[19] = read-out: Vascular endothelial growth factor receptor 2 (Homo sapiens) (UniProt P35968); assay: BSK_4H_VEGFRII: BioMAP Diversity Plus: 4H Assay for Vascular endothelial growth factor receptor 2 (VEGFR2) Biomarker Activity (AID 2283031); details: primary human endothelial cells (HUVEC); actives raise or lower the signal;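 for AC50: cell-surface VEGFR2 protein level quantified by ELISA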
Method in brief: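 In this multiplexed HUVEC system, biomarker ELISA was performed after 24 h chemical exposure. Parallel SRB staining (TCA fixation, 560 nm) tracked cytotoxicity; DMSO served as baseline.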

[20] = read-out: Vascular cell adhesion molecule 1 (VCAM1), VCAM1 (gene 7412); assay: BSK_4H_VCAM1: BioMAP Diversity Plus: 4H Assay for Vascular cell adhesion molecule 1 (VCAM1) Biomarker Activity (AID 2283033); details: primary human endothelial cells (HUVEC); actives raise or lower the signal
Method in brief: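 HUVEC, 24 h post-dose; VCAM-1 by ELISA. Bidirectional curve fit vs DMSO baseline. Parallel SRB total-protein stain (0.1% SRB after 10% TCA fixation, 560 nm) for cytotoxicity.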

Measured: AC50

Oc1ccc(C(c2ccc(O)cc2)C(Cl)(Cl)Cl)cc1
inactive: [15]
active: [1] 33.5 µM | [2] 15.5 µM | [3] 30.7 µM | [4] 16.4 µM | [5] 33.1 µM | [6] 29.4 µM | [7] 20 µM | [8] 19.3 µM | [9] 30.2 µM | [10] 6.1 µM | [11] 31.4 µM | [12] 26.5 µM | [13] 29.3 µM | [14] 34.7 µM | [16] 28.5 µM | [17] 36.6 µM | [18] 31.1 µM

C=CCOC(Cn1ccnc1)c1ccc(Cl)cc1Cl (centres undefined)
active: [1] 13.6 µM | [6] 9.8 µM
not listed: [9] | [11] | [20]
inactive: all other assays above

COC(=O)c1ccccc1C(=O)O
active: [1] 9.98 µM
not listed: [9] | [20]
inactive: all other assays above

CCCCOC(=O)C(C)Oc1ccc(Oc2ccc(C(F)(F)F)cn2)cc1 (centres undefined)
not listed: [9]
inactive: all other assays above

C[C@]12CC[C@@H]3c4ccc(O)cc4C[C@@H](CCCCCCCCCS(=O)CCCC(F)(F)C(F)(F)F)[C@H]3[C@@H]1CC[C@@H]2O (some centres undefined)
active: [5] 0.907 µM | [11] 12.4 µM
not listed: [4]
inactive: all other assays above

O=C(O)C1(C(=O)Nc2ccc(Cl)cc2Cl)CC1
active: [1] 4.68 µM | [12] 10.7 µM | [13] 23.8 µM
not listed: [4]
inactive: all other assays above

CCCN(CCC)c1c([N+](=O)[O-])cc(C(F)(F)F)c(N)c1[N+](=O)[O-]
inactive: [5] | [15] | [17]
active: [1] 18.4 µM | [2] 32.9 µM | [3] 31.7 µM | [4] 30.6 µM | [6] 16.3 µM | [7] 30.3 µM | [8] 31.5 µM | [10] 2.15 µM | [11] 33.1 µM | [19] 32.3 µM | [12] 11.6 µM | [13] 32.6 µM | [14] 22.9 µM | [16] 36.2 µM

COC(=O)CSc1cc(N=c2sc(=O)n3n2CCCC3)c(F)cc1Cl
active: [10] 1.21 µM
not listed: [4]
inactive: all other assays above

N#CSCSc1nc2ccccc2s1
active: [1] 2.3 µM and 5.63 µM | [2] 8.35 µM and 14.4 µM | [3] 11 µM and 11.9 µM | [4] 5.31 µM and 5.24 µM | [5] 7.12 µM and 11.3 µM | [6] 4.4 µM and 4.82 µM | [7] 1.24 µM and 5.49 µM | [8] 3.51 µM and 10.6 µM | [10] 35.8 µM | [11] 5.3 µM and 6.65 µM | [19] 5.06 µM and 5.42 µM | [12] 6.17 µM and 12.1 µM | [13] 9.03 µM and 11.8 µM | [14] 9.86 µM and 12.2 µM | [15] 11.2 µM | [16] 4.99 µM and 11.8 µM | [17] 6.61 µM and 12.1 µM | [18] 5.42 µM and 11.5 µM
inactive: [10] | [15]

C#CCOC(=O)[C@@H](C)Oc1ccc(Oc2ncc(Cl)cc2F)cc1
not listed: [9] | [20]
inactive: all other assays above

CCN(Cc1c(F)cccc1Cl)c1c([N+](=O)[O-])cc(C(F)(F)F)cc1[N+](=O)[O-]
active: [1] 5.69 µM | [6] 13.7 µM | [8] 12.6 µM | [9] 8.78 µM | [20] 4.57 µM
not listed: [4]
inactive: all other assays above

COC(=O)c1c(Cl)nn(C)c1S(=O)(=O)NC(=O)Nc1nc(OC)cc(OC)n1
not listed: [9] | [20]
inactive: all other assays above

N[C@@H](Cc1cc(I)c(Oc2ccc(O)c(I)c2)c(I)c1)C(=O)O
active: [5] 3.8 µM | [13] 21.3 µM | [16] 18.8 µM
not listed: [9] | [20]
inactive: all other assays above
